These compounds were tested on Sonic hedgehog protein (Shh) (assay: small-molecule binders of Shh protein, primary screen, biochemical, small-molecule microarray, 635/667 nm fluorescence (AID 1151;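 further: Shh protein binding to compounds spotted on small-molecule microarray slides; score combines spot fluorescence intensity with signal-to-noise across triplicate slides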)). Conditions: small-molecule microarray binding, 635 nm fluorescence; higher = more signal.

Compound	composite z-score
COCCOC(=O)N1C(=O)[C@@]2(c3cc(C#Cc4ccc(OC)cc4)ccc31)[C@H](c1ccc(OCCO)cc1)N1[C@H](c3ccccc3)[C@H](c3ccccc3)OC(=O)[C@H]1[C@@H]2C(=O)N1CCN(c2ncccn2)CC1	1.69
C[N+](C)(C)CCCCCCNC(=O)[C@@H]1C[C@@H]2C(=O)N[C@@H](Cc3ccccc3)C(=O)N2[C@@H]1c1cccc(OCCO)c1	1.92
CCOC(=O)C1=C[C@@H](C(C)(C)C)N(S(=O)(=O)c2ccc(C)cc2)[C@H]1c1ccc(F)cc1	0.584
COC(=O)c1c(CC[C@@H](CO)NC(=O)NCCn2cc(C3(O)CCCC3)nn2)oc(C(C)=O)c1C(=O)OC	-0.303
NC(=O)N1C(=O)C2C(C1=O)C1C=C(c3ccc(CO)cc3)C2C(c2cccs2)N1Cc1cccc(OC(F)(F)F)c1 (stereo not given)	0.235
NC(=O)[C@@H]1[C@H]2C(=O)O[C@H](c3ccccc3)[C@H](c3ccccc3)N2[C@H](c2ccc(O)cc2)[C@@]12C(=O)Nc1ccccc12	0.154
CC(C)N1C(=O)C[C@@](C(=O)NCC(F)(F)F)(c2ccc([N+](=O)[O-])cc2)[C@H]1c1ccc(CO)cc1	1.24
COCCCNC(=O)[C@@]1(C)c2ccccc2C(=O)N(C(C)C)[C@H]1c1ccc(CO)cc1	1.38
C=C(/C(=C/C[C@H](OC(C)=O)c1ccccc1OCCO)c1cnc2ccccc2c1)C(C)C	1.09
C=CCNC(=O)[C@@H]1[C@H]2C(=O)O[C@H](c3ccccc3)[C@H](c3ccccc3)N2[C@H](c2ccc(O)cc2)[C@@]12C(=O)N(C(=O)OCCOC)c1ccc(C#CCNC(N)=O)cc12	1.45

— PubChem BioAssay
